Residue numbers refer to the chain shown, from its start. Whole data set: some 24,000 sequences, median “enrichment r” near 0.99, cut for the highest 2% near 3.7. This is one part of a sample in which the highest values are shown more often than they occur.

The text below walks through data of article PMC12136788.

T1: UNK ZnF1-3 (human, UniProt Q9C0B0 31-174)
T1 sequence: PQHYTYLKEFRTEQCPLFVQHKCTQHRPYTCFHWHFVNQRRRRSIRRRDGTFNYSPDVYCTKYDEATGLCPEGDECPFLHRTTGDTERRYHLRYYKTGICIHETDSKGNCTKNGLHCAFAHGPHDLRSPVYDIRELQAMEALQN

B1: chr1:89346535:89346536:+_ENSMUSG00000048000_ENSMUST00000174671|mus_hu|motif|central (ssRNA)
RNA: GGGAGUUCUACAGUCCGACGAUCAGCUGCCUCUUAAACGAGACAAAUUUUCAGCAGAAGGGCCCAAAACAAAAUGGUCCGGGUCCUCUGAAGUAAAAAUAUUUAUGGGAAAAAUCAGUUUUUGUAAGAAAGAAAAAUUAAGAACAACAGAGGAUUGAGCAUCA
B2: chr1:89346535:89346536:+_ENSMUSG00000048000_ENSMUST00000174671|mus_hu|FALSE|FALSE (ssRNA)
RNA: B1 RNA with G80U, G81A
B3: chr1:89346535:89346536:+_ENSMUSG00000048000_ENSMUST00000174671|mus_mus|motif|central (ssRNA)
RNA: GGGAGUUCUACAGUCCGACGAUCAAGAUGCCUCUUAAACGAGACAAAUUUUCACAUAAGGGCCCAAAACAAACUGGUCCGGGUCCUUGAAGUAAAAAUAUUUAUGGGAGGAGGGGAGAUCAGUUUUUAUAUGAAAGGAAAAUUCAACAGAGGAUUGAGCAUCA
B4: chr2:42509997:42509998:+_ENSG00000143924_ENST00000318522|hu_mus|hu_hu_hu_mus_True|78_78 (ssRNA)
RNA: GGGAGUUCUACAGUCCGACGAUCUCGCUGAGUCCUCUCCUCAUAAUUAAACAGGACUACUACUGAUGCGAUAAAAUAAACUAUCUCCCCUGUGGGAAGCAGGUAUACAUUCGCUCUACAGUCCUUUCCUCGAUAACCGUAUACCAACAGAGGAUUGAGCAUCA
B5: chr10:13251168:13251169:-_ENSMUSG00000019809_ENSMUST00000019945|mus_hu|FALSE|FALSE (ssRNA)
RNA: GGGAGUUCUACAGUCCGACGAUCAGCCAUAUUGUCUAGAAGUCUACUAAAACCUCGGUUUAAACAGGUAUUCAAAACUGUACUAAAAUCUGGGCUUUCCAACAUGUCUCUAGUUUCAUUGAGAAGUUUAAUAGUGGUAAUGUCCAACAGAGGAUUGAGCAUCA
B6: chr16:732453:732454:+_ENSG00000103266_ENST00000219548|hu_mus|FALSE|FALSE (ssRNA)
RNA: GGGAGUUCUACAGUCCGACGAUCUGCCAGGCAGGACAUGGGGCCUCAAUAGUCCUCUACCCAGCCGUUCUCAGAGAUGAAAGCGUCAAUGACUUCCUUCAUGGCCAAGUUGGGGAUGAGCUGUUCCUGGGUCAGAGGGCUCCGCAACAGAGGAUUGAGCAUCA
B7: chr9:95013113:95013114:-_ENSG00000196305_ENST00000443024|hu_hu|hu_hu_hu_mus_False|1_88 (ssRNA)
RNA: GGGAGUUCUACAGUCCGACGAUCCUCAGUCAGAAAGGGCGUGUAAGGAGCCAUAAGUCUGCACAGAGAAAGCAGGACACUGAACAGUGUCUCCAGAGCCAUGACACAGUCUUCCACCCCACUCUCACCCUUUAACCUUCUGCGCAACAGAGGAUUGAGCAUCA
B8: chr9:56975896:56975897:+_ENSMUSG00000042557_ENSMUST00000167715|mus_hu|FALSE|FALSE (ssRNA)
RNA: GGGAGUUCUACAGUCCGACGAUCACAUCAAAGCAUAUUUCUUUUAAUAAAAAAUUGACAGUAUGUACAUUAUGUACAAAAAAACAAGUUAAAAUUGUGUGUGUGUGUGCGUGUGUGUGUCAGAGAGUAAAGCUGGUGGAUGGCCAACAGAGGAUUGAGCAUCA
B9: chr7:135612270:135612271:-_ENSG00000105887_ENST00000393085|hu_mus|hu_hu_hu_mus_False|1_58 (ssRNA)
RNA: GGGAGUUCUACAGUCCGACGAUCGUUUUUUUCUGAGAUGUUAAAUAGUACUUCAGUGGAAAACAAAACUUAACCUUUCGCUAAUGCGUGUUGUACCAAAAGCAGACAUUUUAGCUUCAUUUAUUCAAAAAUAUUAAGAACAUUCAACAGAGGAUUGAGCAUCA
B10: chr7:135612270:135612271:-_ENSG00000105887_ENST00000393085|hu_mus|hu_hu_hu_mus_False|28_108 (ssRNA)
RNA: GGGAGUUCUACAGUCCGACGAUCGUUUCUGAGAUGUAUGUUAAAUAGUACUUCAGUGGAAAACAAAACUUAACCUUUUAUUAAUGCGUGUUGUACCAAAAGCAGACCAUGGUUUUACAUUUAUUCAAAAAUAUUAACAUUAAGCAACAGAGGAUUGAGCAUCA
B11: chr16:30313237:30313238:-_ENSMUSG00000022533_ENSMUST00000100013|mus_mus|FALSE|FALSE (ssRNA)
RNA: GGGAGUUCUACAGUCCGACGAUCAACAACCCUGAGGGAGACCCACAUUAAAAAAUCUUAUUUAUUUAAAAAGUUAAAAAGCUACAUAUCAUUAUUUAACAAUUACUUUACCAGACAUUUCUGUCCUUUAAGUAUGUGCAUAAACAACAGAGGAUUGAGCAUCA
B12: chr7:135612270:135612271:-_ENSG00000105887_ENST00000393085|hu_mus|hu_hu_hu_mus_False|28_58 (ssRNA)
RNA: GGGAGUUCUACAGUCCGACGAUCGUUUUUUUCUGAGAUGUUAAAUAGUACUUCAGUGGAAAACAAAACUUAACCUUUCGCUAAUGCGUGUUGUACCAAAAGCAGACCAUGGUUUUACAUUUAUUCAAAAAUAUUAACAUUAAGCAACAGAGGAUUGAGCAUCA
B13: chr16:30313237:30313238:-_ENSMUSG00000022533_ENSMUST00000100013|mus_hu|FALSE|FALSE (ssRNA)
RNA: GGGAGUUCUACAGUCCGACGAUCCAACCCUGAGGGAGACACACAUUAAAAAUCUUGUUAUUUAUUUAAAAAGUUAAAAAGUUACAUAUCAUUAUUUAACAAUUACUUUCCCAGACAUUUCUGUCCUUUAAGUAUGUGCAUAAACAACAGAGGAUUGAGCAUCA
B14: chr7:135612270:135612271:-_ENSG00000105887_ENST00000393085|hu_mus|hu_hu_hu_mus_False|28_38 (ssRNA)
RNA: B12 RNA with C78U, G79A, C80U, A98G, G101A, C102G, A103C, G104A, C106A
B15: chr1:58468927:58468928:-_ENSMUSG00000026034_ENSMUST00000148330|mus_mus|mus_mus_mus_hu_False|28_48 (ssRNA)
RNA: GGGAGUUCUACAGUCCGACGAUCAAUUACUGAAAAAGAUGUUCAUUACCUUAGCUAUGUACUUAAUGAACCAAAUUACCCAAACAACAUAAAAUGUGCAAUAUAAAAAGCUAUACAAUUUACAAAGCUGUACAAAAUAACUUACAACAGAGGAUUGAGCAUCA
B16: chr7:135612270:135612271:-_ENSG00000105887_ENST00000393085|hu_mus|hu_hu_hu_mus_False|38_88 (ssRNA)
RNA: GGGAGUUCUACAGUCCGACGAUCGUUUUUUUCUGAGAUGUUAAAUAUUCAGUGGAGGGAAAACAAAACUUAACCUUUUAUUAAUGCGUGUUGUACCAGAAAGCAAAAUUUUAGCUUCAUUUAUUCAAAAAUAUUAACAUUAAGCAACAGAGGAUUGAGCAUCA
B17: chr11:94154035:94154036:-_ENSMUSG00000020863_ENSMUST00000107820|mus_mus|FALSE|FALSE (ssRNA)
RNA: GGGAGUUCUACAGUCCGACGAUCAAUAGUUAAGUUUUAAAGCAUAUGUUUCUGCCAAUGUACCAACACAAGAUGGACUUAAUACCAAAAAGAAAAAAAAAACAGUUCAACCUUUUUAUUAAAAAAAAAAAGAAAAAGAAAAAGCAACAGAGGAUUGAGCAUCA
B18: chr7:135612270:135612271:-_ENSG00000105887_ENST00000393085|hu_mus|hu_hu_hu_mus_False|38_48 (ssRNA)
RNA: B16 RNA with U47G, C49A, A50C, G51U, G53C, G54A, A55G, G56U, G87A, U91A

For this experiment, the target named is T1, UNK ZnF1-3. Put plainly: nsRBNS (natural sequence RNA bind-n-seq); RBNS binding buffer (assumed for nsRBNS): 25 mM Tris pH 7.5, 150 mM KCl, 3 mM MgCl2, 0.01% Triton X-100, 500 ug/ml BSA, 20 U/ml SUPERase-In, 4 C; UNK is unkempt and MSI1 is Musashi-1; names of the RNAs are library labels; protein concentration not given here; high values mean tight binding.
In turn, B1 had a binding signal of 10.8 enrichment R.
As to B2, the binding signal is 14.4 enrichment R.
The same measure for B3: 0.843 enrichment R.
Under B4 stands 0.957 enrichment R; under B5, 1.27 enrichment R.
Under B6 stands 1.44 enrichment R; under B7, 1.12 enrichment R.
The molecule B8 had a binding signal of 5.76 enrichment R.
The same measure for B9: 0.611 enrichment R.
Under B10 stands 0.924 enrichment R.
Consider B11, for which the binding signal worked out at 4.91 enrichment R.
Turning to B12, the binding signal is 1.03 enrichment R.
Under B13 stands 3.61 enrichment R.
B14 yielded a binding signal of 0.956 enrichment R.
The same measure for B15: 0.529 enrichment R; for B16: 4.08 enrichment R; for B17: 6.23 enrichment R.
B18 came in with a binding signal of 1.66 enrichment R.
